Holding throughout (assay): DAPPL (digital affinity profiling via proximity ligation, sequencing); 10 mM Tris-HCl pH 7.5, 50 mM NaCl, 1 mM DTT, 4% glycerol, room temperature, 30 min; GST-TFs on glutathione beads, 16-mer random dsDNA library, 0.1% formaldehyde crosslink after washing; high values mean tight binding
For assay [1], the target named is T1, FLI1 (Homo sapiens, UniProt Q01543 1-452).
T1 sequence: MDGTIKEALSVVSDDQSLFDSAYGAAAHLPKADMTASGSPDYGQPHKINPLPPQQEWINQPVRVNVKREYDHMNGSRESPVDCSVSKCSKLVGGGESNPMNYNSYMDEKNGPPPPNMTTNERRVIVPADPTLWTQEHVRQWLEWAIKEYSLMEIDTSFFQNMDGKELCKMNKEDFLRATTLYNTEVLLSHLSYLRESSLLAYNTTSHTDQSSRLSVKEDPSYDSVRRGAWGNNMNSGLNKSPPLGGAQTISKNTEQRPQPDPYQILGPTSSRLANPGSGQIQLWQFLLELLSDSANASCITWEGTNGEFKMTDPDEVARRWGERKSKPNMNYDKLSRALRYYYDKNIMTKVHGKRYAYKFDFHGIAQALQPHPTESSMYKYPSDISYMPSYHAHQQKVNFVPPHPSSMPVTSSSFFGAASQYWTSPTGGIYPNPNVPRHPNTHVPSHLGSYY
Conditions: protein: recombinant; tags: N-terminal GST; dsDNA, one strand shown. The gist of the method: (§1)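 Sequencing on an Illumina NextSeq500 followed washing, crosslinking with 0.1% formaldehyde, proximity ligation (BsaI/T4 ligase, 1 h, 37 °C) and PCR amplification of pools that had been incubated for 30 min at room temperature with 200 nmole of a random double-stranded 16-mer DNA library in Tris/NaCl/DTT/glycerol buffer. Each pool held DNA-barcoded human transcription factors, expressed in yeast as GST fusions and captured on glutathione beads, plus a tag-only sample. Binding signal is a hexamer's read frequency for a factor divided by its frequency in the tag-only sample.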

The target of assay [2] is T2, ELK1 (Homo sapiens, UniProt P19419 1-428).
T2 sequence: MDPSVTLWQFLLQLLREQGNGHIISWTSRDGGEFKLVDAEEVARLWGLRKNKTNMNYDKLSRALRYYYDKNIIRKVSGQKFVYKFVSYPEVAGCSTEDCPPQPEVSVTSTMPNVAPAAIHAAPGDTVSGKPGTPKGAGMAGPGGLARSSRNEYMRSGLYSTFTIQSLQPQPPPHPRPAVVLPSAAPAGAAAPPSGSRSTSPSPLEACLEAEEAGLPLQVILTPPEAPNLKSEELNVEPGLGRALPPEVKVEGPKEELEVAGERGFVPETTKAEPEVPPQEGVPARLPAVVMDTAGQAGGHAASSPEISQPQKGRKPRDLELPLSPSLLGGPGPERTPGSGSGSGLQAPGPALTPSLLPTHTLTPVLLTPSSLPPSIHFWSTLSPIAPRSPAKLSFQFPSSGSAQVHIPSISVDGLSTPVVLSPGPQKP
Conditions: protein: recombinant; tags: N-terminal GST; dsDNA, one strand shown. The gist of the method: as §1

Assay [3] addresses T3, GABPA (Homo sapiens, UniProt Q06546 1-454).
T3 sequence: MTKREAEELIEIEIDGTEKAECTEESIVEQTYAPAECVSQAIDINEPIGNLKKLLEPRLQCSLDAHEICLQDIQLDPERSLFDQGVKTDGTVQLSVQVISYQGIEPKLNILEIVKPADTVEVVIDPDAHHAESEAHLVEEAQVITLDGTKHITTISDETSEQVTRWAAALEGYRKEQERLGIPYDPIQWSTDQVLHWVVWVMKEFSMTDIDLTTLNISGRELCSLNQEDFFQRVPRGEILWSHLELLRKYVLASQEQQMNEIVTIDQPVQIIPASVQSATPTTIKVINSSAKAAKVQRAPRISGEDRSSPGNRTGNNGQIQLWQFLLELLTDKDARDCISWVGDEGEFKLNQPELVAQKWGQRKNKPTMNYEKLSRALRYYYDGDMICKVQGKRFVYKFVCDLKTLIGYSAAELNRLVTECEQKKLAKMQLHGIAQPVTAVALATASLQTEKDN
Conditions: protein: recombinant; tags: N-terminal GST; dsDNA, one strand shown. The gist of the method:
as §1

Assay [4] deals with T4, ERG (Homo sapiens, UniProt P11308 1-479).
T4 sequence: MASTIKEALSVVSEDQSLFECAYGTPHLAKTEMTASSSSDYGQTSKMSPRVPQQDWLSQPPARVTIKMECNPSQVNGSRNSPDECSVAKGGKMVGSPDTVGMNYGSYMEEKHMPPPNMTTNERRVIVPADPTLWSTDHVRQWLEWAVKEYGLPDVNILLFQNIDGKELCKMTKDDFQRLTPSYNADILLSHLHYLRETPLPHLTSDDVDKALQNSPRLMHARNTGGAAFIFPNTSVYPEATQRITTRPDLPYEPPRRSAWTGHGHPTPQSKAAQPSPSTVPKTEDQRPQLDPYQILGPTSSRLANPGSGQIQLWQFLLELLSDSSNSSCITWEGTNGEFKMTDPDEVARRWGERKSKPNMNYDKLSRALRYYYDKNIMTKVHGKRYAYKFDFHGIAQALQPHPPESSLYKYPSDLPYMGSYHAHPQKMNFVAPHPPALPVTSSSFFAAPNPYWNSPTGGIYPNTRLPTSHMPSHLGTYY
Conditions: protein: recombinant; tags: N-terminal GST; dsDNA, one strand shown. The method in brief:
as §1

The target of assay [5] is ELF1 (Homo sapiens, UniProt P32519 1-619). As to conditions: protein: recombinant; tags: N-terminal GST; dsDNA, one strand shown. The gist of the method:
as §1

Assay [6] addresses T5, EHF (Homo sapiens, UniProt Q9NZC4 1-300).
T5 sequence: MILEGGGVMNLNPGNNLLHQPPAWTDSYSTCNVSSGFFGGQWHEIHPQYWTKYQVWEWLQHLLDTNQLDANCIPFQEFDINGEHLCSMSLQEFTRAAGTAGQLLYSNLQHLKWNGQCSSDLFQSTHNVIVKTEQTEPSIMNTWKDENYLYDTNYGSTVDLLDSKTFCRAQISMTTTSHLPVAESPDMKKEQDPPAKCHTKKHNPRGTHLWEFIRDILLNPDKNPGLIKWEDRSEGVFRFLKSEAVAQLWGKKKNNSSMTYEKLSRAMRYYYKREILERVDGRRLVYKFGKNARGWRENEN
As to conditions: protein: recombinant; tags: N-terminal GST; dsDNA, one strand shown. The gist of the method:
as §1

The target of assay [7] is SPI1 (Homo sapiens, UniProt P17947 1-270). As to conditions: protein: recombinant; tags: N-terminal GST; dsDNA, one strand shown. The gist of the method: as §1
In assay [8] the target is SPIB (Homo sapiens, UniProt Q01892 1-262). Conditions: protein: recombinant; tags: N-terminal GST; dsDNA, one strand shown. The gist of the method:
as §1

Assay [9] addresses T6, ELK3 (Homo sapiens, UniProt P41970 1-407).
T6 sequence: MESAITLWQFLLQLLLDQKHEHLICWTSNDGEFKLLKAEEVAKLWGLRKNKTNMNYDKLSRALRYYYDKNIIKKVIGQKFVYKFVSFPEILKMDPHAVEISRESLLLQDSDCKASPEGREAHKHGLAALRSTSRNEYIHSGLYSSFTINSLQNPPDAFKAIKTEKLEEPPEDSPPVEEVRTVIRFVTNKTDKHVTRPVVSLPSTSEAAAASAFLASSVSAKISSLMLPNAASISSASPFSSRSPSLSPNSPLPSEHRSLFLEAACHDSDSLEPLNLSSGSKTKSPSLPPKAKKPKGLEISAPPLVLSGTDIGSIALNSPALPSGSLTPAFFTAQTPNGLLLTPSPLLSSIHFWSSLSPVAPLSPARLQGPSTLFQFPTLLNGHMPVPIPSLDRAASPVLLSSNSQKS
Conditions: protein: recombinant; tags: N-terminal GST; dsDNA, one strand shown. The gist of the method:
as §1

Assay [10] has as its target T7, FEV (Homo sapiens, UniProt Q99581 1-238).
T7 sequence: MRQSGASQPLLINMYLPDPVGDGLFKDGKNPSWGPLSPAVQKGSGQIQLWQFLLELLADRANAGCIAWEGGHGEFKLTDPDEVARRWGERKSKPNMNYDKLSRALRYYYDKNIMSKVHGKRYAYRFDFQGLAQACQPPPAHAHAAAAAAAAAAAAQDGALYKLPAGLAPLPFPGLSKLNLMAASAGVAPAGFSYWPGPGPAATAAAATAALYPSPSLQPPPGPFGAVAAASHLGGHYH
Conditions: protein: recombinant; tags: N-terminal GST; dsDNA, one strand shown. The gist of the method:
as §1

In assay [11] the target is ETV5 (Homo sapiens, UniProt P41161 1-510). Conditions: protein: recombinant; tags: N-terminal GST; dsDNA, one strand shown. The gist of the method:
as §1

In assay [12] the target is HSF1 (Homo sapiens, UniProt Q00613 1-529). As to conditions: protein: recombinant; tags: N-terminal GST; chain copies: 3; dsDNA, one strand shown. The method in brief: as §1
Assay [13] concerns the target T8, SPIC (Homo sapiens, UniProt Q8N5J4 1-248).
T8 sequence: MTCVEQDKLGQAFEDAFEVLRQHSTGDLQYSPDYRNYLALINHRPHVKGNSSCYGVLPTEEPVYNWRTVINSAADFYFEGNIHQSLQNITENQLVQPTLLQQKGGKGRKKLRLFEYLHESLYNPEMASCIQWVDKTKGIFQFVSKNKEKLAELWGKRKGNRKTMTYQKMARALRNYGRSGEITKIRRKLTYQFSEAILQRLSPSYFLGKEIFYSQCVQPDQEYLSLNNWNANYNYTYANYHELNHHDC
Conditions: protein: recombinant; tags: N-terminal GST; dsDNA, one strand shown. The gist of the method: as §1

Assay [14] concerns the target ELF4 (Homo sapiens, UniProt Q99607 1-663). Conditions: protein: recombinant; tags: N-terminal GST; dsDNA, one strand shown. The gist of the method:
as §1

The target of assay [15] is T9, ELK4 (Homo sapiens, UniProt P28324-2 1-405).
T9 sequence: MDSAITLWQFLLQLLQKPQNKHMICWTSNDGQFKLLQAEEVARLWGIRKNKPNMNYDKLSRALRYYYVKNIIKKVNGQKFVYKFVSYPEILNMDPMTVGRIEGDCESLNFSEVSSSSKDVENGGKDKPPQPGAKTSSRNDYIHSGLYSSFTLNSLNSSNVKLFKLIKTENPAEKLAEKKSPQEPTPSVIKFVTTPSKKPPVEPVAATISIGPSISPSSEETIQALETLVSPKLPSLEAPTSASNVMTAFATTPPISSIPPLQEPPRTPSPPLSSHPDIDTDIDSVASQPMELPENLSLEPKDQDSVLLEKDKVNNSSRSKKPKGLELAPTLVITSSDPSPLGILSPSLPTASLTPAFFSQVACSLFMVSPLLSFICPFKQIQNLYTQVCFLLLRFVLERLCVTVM
Conditions: protein: recombinant; tags: N-terminal GST; dsDNA, one strand shown. The gist of the method:
as §1

Assay [16] deals with T10, ETV2 (Homo sapiens, UniProt O00321 1-342).
T10 sequence: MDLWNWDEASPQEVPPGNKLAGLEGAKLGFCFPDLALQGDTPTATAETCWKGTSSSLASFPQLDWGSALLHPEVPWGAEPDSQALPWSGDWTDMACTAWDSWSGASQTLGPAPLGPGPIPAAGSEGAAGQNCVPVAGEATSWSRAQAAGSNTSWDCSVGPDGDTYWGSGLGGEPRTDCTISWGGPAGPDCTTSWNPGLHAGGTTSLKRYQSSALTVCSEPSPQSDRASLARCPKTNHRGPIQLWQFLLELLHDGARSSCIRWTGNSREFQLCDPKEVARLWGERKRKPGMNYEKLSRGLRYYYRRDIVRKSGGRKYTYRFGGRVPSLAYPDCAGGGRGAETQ
Conditions: protein: recombinant; tags: N-terminal GST; dsDNA, one strand shown. The gist of the method: as §1

Assay [17] has as its target T11, ELF3 (Homo sapiens, UniProt P78545 1-371).
T11 sequence: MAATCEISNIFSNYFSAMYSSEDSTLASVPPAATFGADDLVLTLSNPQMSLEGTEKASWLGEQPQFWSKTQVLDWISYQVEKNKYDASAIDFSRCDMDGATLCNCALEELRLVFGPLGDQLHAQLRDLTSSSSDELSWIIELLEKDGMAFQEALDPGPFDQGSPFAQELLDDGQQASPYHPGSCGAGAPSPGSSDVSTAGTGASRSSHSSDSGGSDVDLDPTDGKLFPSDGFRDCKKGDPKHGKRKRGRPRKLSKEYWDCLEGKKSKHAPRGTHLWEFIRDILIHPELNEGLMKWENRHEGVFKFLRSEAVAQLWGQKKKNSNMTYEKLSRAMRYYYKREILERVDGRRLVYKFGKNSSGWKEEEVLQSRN
As to conditions: protein: recombinant; tags: N-terminal GST; dsDNA, one strand shown. The gist of the method:
as §1

Assay [18] has as its target CRX (Homo sapiens, UniProt O43186 1-299). As to conditions: protein: recombinant; tags: N-terminal GST; dsDNA, one strand shown. The gist of the method:
as §1

Chain of SPIB (Q01892 whole entry): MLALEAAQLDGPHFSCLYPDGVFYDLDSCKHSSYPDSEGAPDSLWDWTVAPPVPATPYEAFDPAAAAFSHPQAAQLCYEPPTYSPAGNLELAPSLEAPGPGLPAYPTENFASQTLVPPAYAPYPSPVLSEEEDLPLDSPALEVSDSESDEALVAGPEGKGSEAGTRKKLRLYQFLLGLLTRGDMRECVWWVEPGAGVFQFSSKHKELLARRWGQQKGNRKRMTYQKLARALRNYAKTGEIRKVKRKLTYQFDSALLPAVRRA
Chain of CRX (O43186 whole entry): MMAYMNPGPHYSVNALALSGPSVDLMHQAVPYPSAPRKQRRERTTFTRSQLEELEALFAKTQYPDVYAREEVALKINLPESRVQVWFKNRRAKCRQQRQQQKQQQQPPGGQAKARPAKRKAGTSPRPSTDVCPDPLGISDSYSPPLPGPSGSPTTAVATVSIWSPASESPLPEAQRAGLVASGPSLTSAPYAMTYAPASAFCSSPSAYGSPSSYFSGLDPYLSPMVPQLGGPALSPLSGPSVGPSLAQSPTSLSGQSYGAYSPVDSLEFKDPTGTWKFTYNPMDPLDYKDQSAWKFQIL
Chain of HSF1 (Q00613 whole entry): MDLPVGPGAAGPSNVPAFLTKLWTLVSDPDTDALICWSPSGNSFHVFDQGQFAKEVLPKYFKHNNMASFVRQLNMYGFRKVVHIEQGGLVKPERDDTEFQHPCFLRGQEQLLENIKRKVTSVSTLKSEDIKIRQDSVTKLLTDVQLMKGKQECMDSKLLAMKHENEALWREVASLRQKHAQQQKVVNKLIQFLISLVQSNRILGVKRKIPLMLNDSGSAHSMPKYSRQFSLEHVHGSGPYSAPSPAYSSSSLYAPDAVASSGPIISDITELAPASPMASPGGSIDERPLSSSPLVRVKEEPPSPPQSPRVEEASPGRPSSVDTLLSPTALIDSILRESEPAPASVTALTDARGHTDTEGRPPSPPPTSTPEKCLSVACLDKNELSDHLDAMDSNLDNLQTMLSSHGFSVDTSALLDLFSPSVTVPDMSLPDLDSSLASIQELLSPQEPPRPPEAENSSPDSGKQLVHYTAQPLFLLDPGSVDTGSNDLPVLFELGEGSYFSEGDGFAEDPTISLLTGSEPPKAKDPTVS
Chain of ETV5 (P41161 whole entry): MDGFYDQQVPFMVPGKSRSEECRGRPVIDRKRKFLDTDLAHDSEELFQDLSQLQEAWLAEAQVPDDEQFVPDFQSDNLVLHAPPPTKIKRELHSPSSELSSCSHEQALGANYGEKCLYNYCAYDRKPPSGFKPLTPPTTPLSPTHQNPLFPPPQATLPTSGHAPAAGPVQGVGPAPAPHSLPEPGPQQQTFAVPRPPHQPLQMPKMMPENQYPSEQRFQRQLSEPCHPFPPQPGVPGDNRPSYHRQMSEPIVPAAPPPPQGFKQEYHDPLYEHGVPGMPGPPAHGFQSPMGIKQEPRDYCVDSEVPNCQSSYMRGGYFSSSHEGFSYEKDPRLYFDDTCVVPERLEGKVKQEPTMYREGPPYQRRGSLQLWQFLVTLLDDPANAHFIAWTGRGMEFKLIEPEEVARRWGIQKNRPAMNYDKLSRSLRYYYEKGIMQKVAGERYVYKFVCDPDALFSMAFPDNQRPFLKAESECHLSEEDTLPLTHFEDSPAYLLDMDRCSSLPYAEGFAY
Chain of ELF4 (Q99607 whole entry): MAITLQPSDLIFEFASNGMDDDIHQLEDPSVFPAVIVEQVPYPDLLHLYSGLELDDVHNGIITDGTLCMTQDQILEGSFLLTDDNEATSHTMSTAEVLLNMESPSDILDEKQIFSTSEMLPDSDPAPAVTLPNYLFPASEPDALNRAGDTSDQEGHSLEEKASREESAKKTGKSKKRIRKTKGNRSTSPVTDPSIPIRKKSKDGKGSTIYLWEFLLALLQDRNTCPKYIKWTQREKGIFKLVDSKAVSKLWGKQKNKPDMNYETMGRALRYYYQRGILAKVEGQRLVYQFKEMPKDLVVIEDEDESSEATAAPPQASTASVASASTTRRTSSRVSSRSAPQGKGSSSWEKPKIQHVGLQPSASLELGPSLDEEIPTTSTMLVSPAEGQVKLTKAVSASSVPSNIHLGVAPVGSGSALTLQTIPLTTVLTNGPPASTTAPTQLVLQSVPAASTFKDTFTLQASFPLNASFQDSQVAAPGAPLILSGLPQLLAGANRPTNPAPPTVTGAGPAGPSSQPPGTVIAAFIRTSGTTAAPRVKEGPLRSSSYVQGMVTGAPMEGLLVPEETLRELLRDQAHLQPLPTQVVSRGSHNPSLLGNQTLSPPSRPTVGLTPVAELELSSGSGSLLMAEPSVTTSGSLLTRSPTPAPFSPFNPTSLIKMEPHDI
Chain of ELF1 (P32519 whole entry): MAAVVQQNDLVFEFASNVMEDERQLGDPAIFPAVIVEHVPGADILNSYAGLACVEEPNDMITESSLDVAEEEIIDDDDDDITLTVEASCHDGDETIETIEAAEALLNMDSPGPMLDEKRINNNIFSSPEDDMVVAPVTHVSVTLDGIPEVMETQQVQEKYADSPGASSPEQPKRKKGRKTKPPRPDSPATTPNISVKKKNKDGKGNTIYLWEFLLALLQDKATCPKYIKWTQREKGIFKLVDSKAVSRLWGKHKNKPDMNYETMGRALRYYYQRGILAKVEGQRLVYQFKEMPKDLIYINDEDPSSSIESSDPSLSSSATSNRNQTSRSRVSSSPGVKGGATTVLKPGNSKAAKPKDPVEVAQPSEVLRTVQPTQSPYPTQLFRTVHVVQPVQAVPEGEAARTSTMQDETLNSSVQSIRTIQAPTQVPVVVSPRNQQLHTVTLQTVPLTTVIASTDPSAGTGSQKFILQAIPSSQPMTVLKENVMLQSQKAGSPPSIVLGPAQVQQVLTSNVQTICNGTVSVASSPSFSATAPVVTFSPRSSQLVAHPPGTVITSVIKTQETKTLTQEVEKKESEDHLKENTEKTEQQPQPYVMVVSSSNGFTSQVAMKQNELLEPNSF

For the sequence TGATAT, the binding signal was 1.13 fold enrichment (6-mer frequency, TF over GST control) in assay [1]; 1.11 fold enrichment (6-mer frequency, TF over GST control) in assay [2]; 1.15 fold enrichment (6-mer frequency, TF over GST control) in assay [3]; 1.12 fold enrichment (6-mer frequency, TF over GST control) in assay [4]; 1.11 fold enrichment (6-mer frequency, TF over GST control) in assay [5]; 1.08 fold enrichment (6-mer frequency, TF over GST control) in assay [6]. The binding signal is 1.08 fold enrichment (6-mer frequency, TF over GST control) in assay [7]; 1.05 fold enrichment (6-mer frequency, TF over GST control) in assay [8]; 1 fold enrichment (6-mer frequency, TF over GST control) in assay [9]; 1.07 fold enrichment (6-mer frequency, TF over GST control) in [10]; 1.1 fold enrichment (6-mer frequency, TF over GST control) in assay [11]; 1.01 fold enrichment (6-mer frequency, TF over GST control) in assay [12]. Further, the binding signal in [13] was 1.05 fold enrichment (6-mer frequency, TF over GST control); in assay [14], 1.12 fold enrichment (6-mer frequency, TF over GST control); in assay [15], 1.14 fold enrichment (6-mer frequency, TF over GST control); in assay [16], 1.21 fold enrichment (6-mer frequency, TF over GST control); in assay [17], 1.04 fold enrichment (6-mer frequency, TF over GST control); in assay [18], 1.08 fold enrichment (6-mer frequency, TF over GST control).

The values are drawn from PMC7862700, “An all-to-all approach to the identification of sequence-specific readers for epigenetic DNA modifications on cytosine”.
